Screens: PubChem BioAssay, National Center for Advancing Translational Sciences (NCATS)
An excerpt weighted towards active compounds, which were near 8.3% of everything screened.
RORgamma inh: blocks mouse ROR gamma transcriptional activity | Drosophila S2 Gal4-RORgamma UAS-luciferase reporter, 20 h | Potency, µM (highest dose often 53.6 µM), without a hit: at the top dose activity change, negative = inhibition, actives largely listed as inhibitors | actives 5.4% (n = 310,000); also: potency is read from the fitted curve at half-maximal effect; % is scaled to controls: 0 for no effect and ±100 for the full control effect; nearly all actives have a fitted effect of over 60% in size
Target sequence (P51450 whole entry, looked up, the tested form may be a part): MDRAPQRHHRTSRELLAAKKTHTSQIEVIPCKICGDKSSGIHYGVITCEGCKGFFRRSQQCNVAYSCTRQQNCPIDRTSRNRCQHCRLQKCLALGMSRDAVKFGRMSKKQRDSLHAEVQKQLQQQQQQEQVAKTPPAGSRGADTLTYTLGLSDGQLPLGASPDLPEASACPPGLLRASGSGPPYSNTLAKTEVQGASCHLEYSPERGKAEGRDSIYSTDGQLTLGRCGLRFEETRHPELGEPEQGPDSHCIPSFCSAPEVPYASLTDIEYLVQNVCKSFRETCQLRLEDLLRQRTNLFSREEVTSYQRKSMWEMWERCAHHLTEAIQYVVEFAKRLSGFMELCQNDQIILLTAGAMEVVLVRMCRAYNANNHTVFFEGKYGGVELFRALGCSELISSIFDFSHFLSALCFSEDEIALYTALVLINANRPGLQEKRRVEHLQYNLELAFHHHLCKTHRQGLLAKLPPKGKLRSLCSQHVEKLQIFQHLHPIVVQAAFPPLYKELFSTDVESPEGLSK
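Compounds are pin-transferred onto Drosophila Schneider cells expressing a copper-inducible Gal4–ROR gamma transactivation domain fusion. After 1 hr, copper sulfate is added to 700 uM final; luciferase is read 20 hr later.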
Giardia kill: Giardia lamblia killing. Giardia lamblia trophozoite viability. activity change, % at 7.66 µM, hits read low. actives 0.15% (n = 340,000); in the data active = activity change below about -80%; inconclusive = between about -30% and that limit;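 also: parasites exposed to compound for two days anaerobically before the ATP read; % is scaled to controls: 0 for no effect and ±100 for the full control effect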
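Anaerobic 48 hrs incubation at 37 deg C of 100 trophozoites/well with test compounds; ATPLite 1-Step luminescence, 15-30 min RT, reports cellular ATP as viability.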
VP16 counter: Gal4-VP16 reporter inhibition counter-screen | Potency, µM (doses to about 53.6 µM), for the others: at the top dose activity, negative = inhibition, usual class: inhibitors | Drosophila S2 Gal4-VP16 UAS-luciferase, luminescence, 20 h | actives 3.5% (n = 310,000);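 also: Gal4-VP16 expression switched on by copper sulfate through the metallothionein promoter; potency is read from the fitted curve at half-maximal effect; % is scaled to controls: 0 for no effect and ±100 for the full control effect; nearly all actives have a fitted effect of over 50% in size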
MCF10A rerep: induces DNA re-replication in MCF 10a normal breast cells; MCF 10A DNA re-replication, Hoechst nuclear intensity, 48 h; Potency, µM (highest dose often 46.1 µM), for the others: top-dose activity, positive = re-replication, actives largely listed as activators; actives 2.9% (n = 350,000); AID 624296; also: potency is read from the fitted curve at half-maximal effect; % of control where 0% means no effect; nearly all actives have a fitted effect of over 50% in size
BCR signal inh: chronic active BCR signaling inhibition; actives 0.05% (n = 340,000); Potency, µM (titrated, usually from 46.1 µM), for the others: at the highest dose activity change, negative = inhibition, usual class: inhibitors; AID 493014; ABC-DLBCL IkBa-CBG/CBR reporter, luminescence ratio, 4 h; active = well fitted inhibition curve with a large enough effect in the signal ratio, with a control signal flat, not every such curve was filed as active; inconclusive = small, poorly fitted or top-dose-only effect, or effect the other way, or a change in a side signal; the % refers to the signal ratio;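 also: potency is read from the fitted curve at half-maximal effect; plate controls were basal doxycycline-induced cells for no effect and cells given 10 µM MG132 for full effect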
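TMD8 ABC-DLBCL cells carrying doxycycline-inducible green luciferase fused to IkappaBalpha plus unfused red luciferase were exposed to compounds (up to 46 uM) for 4 hrs at 37C. Activity came from the overlap-corrected green/red luminescence ratio.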
SW480 rereplic: DNA re-replication induction in SW480 cells; Potency, µM (series often up to 46.1 µM), without a hit: at the highest dose re-replication activation, actives largely listed as activators; AID 624297; SW480 DNA re-replication, Hoechst DNA content imaging, 48 h; actives 1.8% (n = 340,000); also: potency is read from the fitted curve at half-maximal effect; % of control where 0% means no effect; nearly all actives have a fitted effect of over 55% in size
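Compounds, transferred as 23 nL by pin tool, were incubated with cells for 48 hr; DNA content per nucleus was then quantified by Hoechst staining and fluorescence plate imaging.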
Active calls of the source: *; ? = inconclusive; . = no result shown; [ ] = dose if it differs, or a comment. Unless noted, calls follow the shape of the dose curve; as a rule, active = well fitted curve in the direction sought with a large enough effect; inconclusive = small, poorly fitted or top-dose-only effect, or another doubt; inactive = no such curve, though single readings can be large; an effect the other way counts as inactive or inconclusive.

SMILES | RORgamma inh | Giardia kill | VP16 counter | MCF10A rerep | BCR signal inh | SW480 rereplic
COCCCn1c(C)nnc1SCC(=O)Nc1cccc(C)c1 | 11.7% | -13.7 | 6.3% | 8.1% | 5.6% | -62.3%
CCCCn1c(-c2ccc(Cl)c(Cl)c2)nc2cc3[nH]c(=O)c(C(C)C)nc3cc21 | 37.3% | -0.8 | -1.6% | 14.6µM* | ? | 19.1%
Cc1cc(=O)[nH]c(N/N=C/C=C/c2ccccc2)n1 | 12.6µM* | 4.1 | -19.5% | 0.5% | ? | -14.0%
CCOC(=O)N1CCN(C(=S)NC(=O)c2cccc(OC)c2)CC1 | . | 0.1 | . | 26.3% | -1.6% | 9.5%
NC(=S)NN=Cc1nccc2ccccc12 | . | -27.6 | . | ? | . | 2.91µM*
O=C1CCC(C(=O)OC(C(=O)c2c[nH]c3ccccc23)c2ccccc2)=NN1 (configuration not stated) | 33.1%[10 µM] | 2.3 | 7.08µM* | 1.7% | -3.8% | -4.4%
O=C(N/N=C/c1ccccn1)c1cc(-c2ccccc2Cl)n[nH]1 | 15.8µM* | ? | -2.7%[10 µM] | -2.6% | ? | 9.8%
O=C(Nc1ccc(N2CCN(C(=O)c3cccs3)CC2)cc1)c1ccccc1Cl | 28.9% | 3.0 | -5.0% | ? | ? | 23.1µM*
O=C1N/C(=C\c2ccc(O)cc2)C(O)=C1C=NCc1ccccc1 | 3.98µM* | 1.9 | ? | 10.3µM* | 2.2% | 1.1%
Cc1nn(Cc2c(F)c(F)c(F)c(F)c2F)c(C)c1NC(=O)c1c(-c2ccccc2)nn(-c2ccccc2)c1C | -36.7% | 11.1 | -27.0% | 23.1µM* | 6.8% | 5.5%
COc1cccc(N2CCN(C(=O)Cn3c(=O)oc4ccccc43)CC2)c1 | -2.1% | 19.3 | 15.5% | -4.5% | 0.3% | -5.1%
CCC#CCOCC(=O)Nc1ccccc1 | -28.7% | . | 6.3% | . | . | .
Cc1cc(C)nc(N/N=C/c2ccccc2Cl)n1 | ? | -24.2 | ? | 0.8% | ? | 18.8%
COc1cccc(NC(=O)CN(C)C(=O)c2cccc(S(=O)(=O)N3c4ccccc4CC3C)c2)c1 (configuration not stated) | . | -0.7 | . | ? | -11.9% | -41.3%
CCN1CCc2c(sc(NC(=O)Cc3ccccc3)c2C(N)=O)C1 | -3.4% | 13.7 | -7.1% | -4.1% | -17.0% | -0.9%
Cc1cc(NC(=O)NC(=O)c2ccccc2NC(=O)C(C)N)ccc1Oc1ncc(Br)cn1 (configuration not stated) | . | 16.3 | . | ? | . | 2.91µM*
Cc1ccccc1COc1ccc(-c2nnn(CC(=O)O)n2)cc1 | -3.1% | -25.9 | -2.9% | -3.9% | -2.4% | -4.7%
O=C(NCCCn1ccnc1)c1cc2nc(-c3ccc(Br)cc3)cc(C(F)(F)F)n2n1 | -21.5% | 28.7 | -9.3% | 14.6µM* | ? | ?
Cn1c(SCc2c(F)cccc2Cl)nnc1-c1cccs1 | 20.1% | 42.2 | 11.3% | 6.51µM* | ? | ?
CCN(CC)C(=O)c1sc2nc(-c3cccs3)cc(-c3ccc(Cl)cc3)c2c1N | -28.2% | 7.8 | 3.4% | ? | -0.2% | 13µM*
CCn1cc(/C=N/NC(=O)c2cc3c(ccc4ccccc43)o2)c2ccccc21 | 7.08µM* | -3.4 | ? | ? | -5.3% | ?
CCOC(=O)c1c(NC(=O)/C=C/C(=O)O)sc(C)c1-c1ccc(C(C)(C)C)cc1 | 11.2µM* | -8.2 | ? | ? | ? | 18.4µM*
Cc1nn(-c2ccccc2)c(C)c1/C=N/n1c(-c2ccccc2Br)n[nH]c1=S | ? | 7.1 | -8.6% | ? | 10.6% | ?
CCOC(=O)c1c(C)nn(-c2ccc(NC(=O)CSCC(=O)O)cc2)c1C | -0.3% | -3.4 | 5.9% | ? | 7.8% | 26.9%
S=c1[nH]nc(C2CCCCC2)n1/N=C/c1cccs1 | 14.1µM* | -22.2 | ? | 9.2% | -1.4% | -12.9%
SMILES | RORgamma inh | Giardia kill | VP16 counter | MCF10A rerep | BCR signal inh | SW480 rereplic
Fc1cccc(CCN2C(=S)NC[C@@H]2CC2CCCCC2)c1 | 2µM* | ? | 6.31µM* | ? | 1.4% | -1.2%
Clc1ccc(-n2nnnc2SCc2c(-c3ccccc3)nc3sccn23)cc1 | ? | 0.8 | 6.31µM* | 13.0% | 6.9% | -0.8%
S=C(NCc1ccccc1)Nc1nccs1 | 0.891µM* | 19.1 | 1.26µM* | 2.5% | -2.7% | 13.0%
CCOC(=O)C1=C(N)OC2=C(C(=O)CCC2)C1c1ccc2c(c1)OCO2 (configuration not stated) | . | 18.7 | . | 5.1% | . | 2.0%
COc1ccc2c(C=O)cn(C)c2c1 | 1.6% | -3.0 | -1.3% | 0.0% | -2.1% | -1.5%
Cc1ccc(CC(=O)Nc2nccs2)cc1C | ? | -1.1 | 2.51µM* | -2.0% | ? | 17.2%
C/C(=N\NC(=O)c1ccc(C)cc1C)c1ccc(-n2ccnc2)cc1 | -16.8% | 8.3 | -4.9% | -2.1% | 1.0% | 3.3%
O=C(COc1ncnc2ccc(Br)cc12)NCc1ccco1 | -9.7% | 3.1 | -7.3% | ? | 0.0% | ?
CC(C)(C)c1ccc(C(=O)NC(=S)Nc2nc3c(s2)CCCC3)cc1 | 1.78µM* | 6.0 | 4.47µM* | ? | -0.8% | ?
COCCN1C(=S)NC(c2cccc(C(F)(F)F)c2)C(C(=O)N2CCOCC2)=C1C (configuration not stated) | -13.4% | -8.3 | -11.5%[10 µM] | -0.4% | -0.4% | -11.6%
Cc1ccc(N=N/C(=C\O)C(=O)c2ccc(Cl)cc2)cc1 | -36.0% | 3.1 | ? | 0.4% | ? | 22.9%
O=C(COC(=O)c1ccc2[nH]c3c(c2c1)CCCC3)Nc1ccccc1Cl | 3.0% | -14.8 | -9.7% | 17.1% | 4.1% | -1.2%
O=C1[C@@H]2Cc3c([nH]c4ccccc34)C(c3ccccc3)N2C(=O)CN1C1CCN(Cc2ccccc2)CC1 (some centres not stated) | 2.82µM* | -14.2 | ? | ? | -6.8% | ?
COCCNc1nnc(Cc2ccc(Cl)cc2)c(=O)[nH]1 | 16.2% | 37.2 | 0.8% | 4.2% | 3.2% | 4.3%
COc1ccc2c(c1)/C(=C/c1cc(OC)c(OC)c(OC)c1)C(=O)N2 | . | -8.6 | . | ? | . | 2.59µM*
CC(=O)Nc1ccc(S(=O)(=O)N(C)c2ccc(OCC(=O)Nc3ccccc3C(C)=O)cc2)cc1 | . | -3.4 | . | ? | ? | 10.0%
CC(C)(C)c1ccc(C(=O)CCCSC2=C(C#N)C(c3ccco3)C3=C(CCCC3=O)N2)cc1 (configuration not stated) | 2.8% | 28.2 | -16.1% | ? | 0.4% | ?
CCOC(=O)N1CCN(C(=O)c2cn(CC)c3ccc(S(=O)(=O)N4CC(C)CC(C)C4)cc3c2=O)CC1 (configuration not stated) | 35.5% | -10.7 | -8.9% | 2.31µM* | 0.0% | -32.8%
